Experimental data taken from PubChem BioAssay AID894 (National Center for Advancing Translational Sciences (NCATS), 2007).
Values joined by “and” are separate entries in the source; they are usually repeats but may differ in a detail not shown here. Identical values can stand only once. Among all 150,000 compounds or so, about 6,500 (4.3%) were called active. About 12% were inconclusive and are not listed. The full list was thinned out, with actives kept by preference. A number with no mark means an inactive call. Calls come from the whole dose curve; as a rule, active = well fitted inhibition curve with a large enough effect (not every such curve was filed as active); inconclusive = small, poorly fitted or top-dose-only effect, or another doubt; inactive = no such curve, though single readings can be large or run the other way.

Each compound was assayed against 15-hydroxyprostaglandin dehydrogenase [NAD(+)] (Homo sapiens) (UniProt P15428) (assay: qHTS Assay for Inhibitors of HPGD (15-Hydroxyprostaglandin Dehydrogenase)). Details: purified HPGD, NADH fluorescence kinetic, PGE2 substrate; activity change, negative = inhibition: active compounds read low.
From the text: Human 15-Hydroxyprostaglandin dehydrogenase (HPGD) catalyzes the inactivation of prostaglandin E2, and plays a major role in cancer biology by antagonizing the oncogenic potential of cyclooxygenase type 2 (COX2). Assays are available, based on absorbance/fluorescence increase of NADH with the substrate 15-OH prostaglandin E2. References 1. Myung SJ, Rerko RM, Yan M, Platzer P, Guda K, Dotson A, Lawrence E, Dannenberg AJ, Lovgren AK, Luo G, Pretlow TP, Newman RA, Willis J, Dawson D, Markowitz SD. 15-Hydroxyprostaglandin dehydrogenase is an in vivo suppressor of colon tumorigenesis. […] 2. Yan M, Rerko RM, Platzer P, Dawson D, Willis J, Tong M, Lawrence E, Lutterbaugh J, Lu S, Willson JK, Luo G, Hensold J, Tai HH, Wilson K, Markowitz SD. 15-Hydroxyprostaglandin dehydrogenase, a COX-2 oncogene antagonist, is a TGF-beta-induced suppressor of human gastrointestinal cancers. Proc Natl Acad Sci U S A. 2004 Dec 14;101(50):17468-73. 3. Yang L, Amann JM, Kikuchi T, Porta R, Guix M, Gonzalez A, Park KH, Billheimer D, Arteaga CL, Tai HH, Dubois R, Carbone DP, Johnson DH. Inhibition of Epidermal Growth Factor Receptor Signaling Elevates 15-Hydroxyprostaglandin Dehydrogenase in Non-Small-Cell Lung Cancer. Cancer Res. 2007 Jun 15;67(12):5587-5593. Inhibition of HPGD activity was screened by utilizing prostaglandin as an electron donor and NAD+ as an electron acceptor/cofactor. An increase in the fluorescence intensity due to conversion of NAD+ to NADH was used to measure the enzyme activity. NIH Chemical Genomics Center [NCGC] Structural Genomics Consortium [SGC]
Buffer: 50 mM Tris-HCl, 0.01% Tween 20, pH 8. Enzyme Buffer: 50 mM Tris-HCl, 0.5 mM NAD+ and 0.01% Tween 20, pH 8. Reagents/Controls: Buffer in columns 3 and 4 as negative control (no enzyme). Substrate/cofactor solution: 1 mM NAD+ and 30 uM prostaglandin (Sigma, prostaglandin E2, # P5640) final concentrations dispensed throughout the plate. Enzyme: 20 nM HPGD final concentration in columns 1, 2, 5-48. Column 1 and 2 is neutral (100% activity). A titration of control inhibitor GW5074 (G6416 Sigma-Aldrich, St. Louis, MO) top concentration 10 mM in DMSO, then 1:2 dilution for a total of 16 concentrations in duplicate) was pin-transferred into column 2. Assay Steps: Three uL of enzyme were dispensed to 1536-well Greiner black solid bottom plates. Compounds and control inhibitor (23 nL) were transferred via Kalypsys PinTool. The plates were incubated for 15 min at room temperature, and then 1 uL of substrate/cofactor solution was added to start the reaction. The plates were immediately transferred to and read 5 times every 30 seconds on ViewLux High-throughput CCD imager (Perkin-Elmer) using 360 nm excitation and 450 nm emission fluorescence protocol. The fluorescence intensity difference between the last and the first time points was used to compute reaction progress.
% is set by controls: 0 for no effect and ±100 for the full control effect; potency is the fitted concentration of half-maximal effect.

Chain of 15-hydroxyprostaglandin dehydrogenase [NAD(+)] (Homo sapiens) (P15428 whole entry, looked up): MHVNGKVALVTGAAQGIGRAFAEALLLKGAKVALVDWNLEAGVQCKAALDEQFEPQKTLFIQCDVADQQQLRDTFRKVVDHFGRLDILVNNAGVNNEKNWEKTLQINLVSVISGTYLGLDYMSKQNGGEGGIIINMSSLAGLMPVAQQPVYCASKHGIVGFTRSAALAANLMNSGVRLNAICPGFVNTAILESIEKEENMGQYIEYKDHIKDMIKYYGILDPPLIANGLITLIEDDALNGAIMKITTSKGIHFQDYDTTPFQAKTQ

| Compound | activity change, negative = inhibition | Potency |
| --- | --- | --- |
| N[C@H](Cc1o[nH]c(=O)c1Cl)C(=O)O | 0.654% |  |
| N#Cc1c(Cl)c(Cl)c(Cl)c(C#N)c1Cl |  | 2.51 µM (active) |
| Clc1ccc([C@@H]2C[C@H]3CC[C@@H]2N3)cn1 | 0.221% |  |
| c1csc(CN2CCCC3(CCNCC3)C2)n1 | -0.589% |  |
| c1ccc(CCCCN2CCC(c3ccccc3)CC2)cc1 | -7.8% |  |
| O=c1oc2ccccc2c(O)c1C(c1ccccc1O)c1c(O)c2ccccc2oc1=O | -2.8% |  |
| CCN1CCN(C(=O)Cc2coc3cc(C)cc(C)c23)CC1 | -14.1% |  |
| CCOC(=O)c1ncn2c1[C@@H]1CCCN1C(=O)c1cc(OC)ccc1-2 | -9.65% |  |
| Cc1ccc(N(C)C(=O)Oc2cccc3ccc(C)nc23)cc1 | -1.1% |  |
| Cc1cccc(N2C(=O)NC(=O)/C(=C\c3cnn(-c4ccccc4)c3)C2=O)c1 |  | 10 µM (active) |
| CCCCCCCCCCCCCC(=O)O[C@@H]1[C@@H](C)[C@@]2(O)[C@@H](C=C(CO)C[C@]3(O)C(=O)C(C)=C[C@@H]23)[C@@H]2C(C)(C)[C@]12OC(C)=O | -19% |  |
| CN(C)[C@@H]1C(=O)C(C(N)=O)=C(O)[C@@]2(O)C(=O)C3=C(O)c4c(O)cccc4[C@@](C)(O)C3CC12 (some centres not stated) | -24.8% |  |
| COc1cc(C(c2c(O)c3ccccc3oc2=O)c2c(C)n(C)n(-c3ccccc3)c2=O)ccc1O (configuration not stated) | -3.16% |  |
| O=C(O)C1C2CCC(O2)C1C(=O)O (configuration not stated) | -2.85% |  |
| CC(C)(C)c1ccc(CN2C(=O)CN=C(c3ccccc3)c3ccccc32)cc1 | -17.9% |  |
| CCCC[N+]1(C)C2CC(OC(=O)C(CO)c3ccccc3)CC1C1OC12 (configuration not stated) | -2.83% |  |
| C=CC#N | -3.54% |  |
| CC(C)(c1ccc(OC[C@@H]2CO2)cc1)c1ccc(OC[C@H]2CO2)cc1 |  | 12.6 µM (active) |
| Fc1ccc(C(OCCN2CCN(C/C=C\c3ccccc3)CC2)c2ccc(F)cc2)cc1 | -13.4% |  |
| C[C@@]12CCC3C(CC[C@@H]4CC(O)CC[C@@]34C)C1CCC2O (some centres not stated) | -3.43% |  |
| Cc1noc(C)c1CSc1nc2cc(S(=O)(=O)N3CCOCC3)ccc2o1 |  | 7.94 µM (active) |
| CCCCC/C=C\C/C=C\C/C=C\C/C=C\CCCCCC(=O)NCCO | -7.58% and -6.46% |  |
| Cc1ccc(-n2c(C)cc(/C=C3\C(=O)NC(=O)N(C)C3=O)c2C)cc1C | -10.2% |  |
| CN(C)C1C(=O)C(C(N)=O)=C(O)[C@@]2(O)C(=O)C3=C(O)c4c(O)cccc4[C@@](C)(O)C3C[C@@H]12 (some centres not stated) | -15.2% |  |

| Compound | activity change, negative = inhibition | Potency |
| --- | --- | --- |
| CC(=O)NC(=O)NC(C)Cc1ccccc1 (configuration not stated) | -9.28% |  |
| CNC(=S)N/N=C1\C2CN3CCN(C2)CC1(c1ccccc1)C3 | 4.55% |  |
| CCOP(=O)(OCC)C(NC(=O)c1ccc(C)cc1)C(Cl)(Cl)Cl (configuration not stated) | -5.69% |  |
| COC(=O)N(c1ccc(OC)cc1)P1(=S)OCCC(C)O1 (configuration not stated) |  | 4.47 µM (active) |
| c1csc(CN2CC3(CCNCC3)C2)n1 | -15.7% |  |
| Clc1cccc(Cl)c1Cl | -10.3% |  |
| COc1c(O)ccc2c1-c1c3c(cc4c1C(C2)N(C)CC4)OCO3 (configuration not stated) | -4.96% |  |
| CCCCCCCCc1[se]c2ccccc2c1Br | 1.04% |  |
| CC(=C1C(=O)c2ccccc2C1=O)N1CCN(CCN=Cc2c(O)n(C)c(=O)n(C)c2=O)CC1 | -26.9% |  |
| N#CC(C#N)=Cc1cc(O)c(O)c([N+](=O)[O-])c1 |  | 22.4 µM (active) |
| Nc1ccc([N+](=O)[O-])cc1 | -4.46% |  |
| CCCCC/C=C\C/C=C\C/C=C\C=C\[C@H](CCCC(=O)O)OO | -9.41% |  |
| NCCc1ccc(S(=O)(=O)F)cc1 | -8.88% |  |
| CC(Cl)Cl | -8.77% |  |
| C[C@H](Br)C(=O)N[C@H](CO)C(=O)O | -10.5% |  |
| O=c1c2ccccc2nc(-c2ccco2)n1-c1ccc(Br)cn1 | -7.61% |  |
| C/C(=C\C=C/[C@@H](C)C(=O)O)[C@H]1CN[C@H](C(=O)O)[C@@H]1CC(=O)O | -11.8% |  |
| ClC(Cl)(Cl)c1ccccc1 | -5.6% and -7.46% |  |
| c1ccc2c(c1)[I+]c1ccccc1-2 | -12.3% and -15.8% |  |
| C=CCSSCC=C |  | 8.91 µM (active) |
| CC(=O)c1ccc(OC(NC(=O)Cc2ccccc2)C(Cl)(Cl)Cl)cc1 (configuration not stated) |  | 12.6 µM (active) |
| CCN(CC)C(=O)c1ccc(NC(=O)c2cc(-n3cnnc3)ccc2Cl)cc1 |  | 1.41 µM (active) |
| Clc1ccccc1 | -8.83% |  |
